Results taken from PubChem BioAssay (Tox21).
Results filed as inconclusive are left out. Activity calls are given as the source filed them. Unless noted, the call rests on the fitted dose curve; in most records, active means well fitted curve in the direction sought with a large enough effect in the repeat runs; inconclusive means weak or mixed curves; inactive means no such curve, though single readings can be large; an effect the other way counts as inactive or inconclusive.

Legend:
[1] = A CellTox Green Cytotoxicity Assay to monitor cytotoxicity in HepG2 cells - 0 hour (AID 1224882); further: nearly all actives have a fitted effect of over 35% in size; further: potency means the concentration at half of the fitted maximal effect
In short: (§1)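 Cytotoxicity was tracked as dead-cell DNA fluorescence in HepG2 cells treated with test compounds at 37 C; each time-point value comes from one kinetic series spanning 0, 8, 16, 24, 32 and 40 h.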

[2] = A CellTox Green Cytotoxicity Assay to monitor cytotoxicity in HepG2 cells - 32 hour (AID 1224883); further: nearly all actives have a fitted effect of over 50% in size; further: potency means the concentration at half of the fitted maximal effect
In short: as §1

[3] = A CellTox Green Cytotoxicity Assay to monitor cytotoxicity in HEK293 cells - 8 hour (AID 1224884); further: nearly all actives have a fitted effect of over 35% in size; further: potency means the concentration at half of the fitted maximal effect
In short: (§2)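 Real-time, in one plate: 600 HEK293 cells/well with dead-cell DNA dye, pinned compound after 5 h, 37 C incubation over 40 h; viable cells give no appreciable fluorescence.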

[4] = qHTS RealTime-Glo MT Cell Viability Assay in HepG2 cells - 16 hour (AID 1224885); further: nearly all actives have a fitted effect of over 50% in size
In short: (§3)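 qHTS, HepG2, 600 cells/well, RealTime-Glo (NanoLuc + prosubstrate) added with cells; 5 h preincubation; DMSO compound addition; 37 C; luminescence at 0/8/16/24/32/40 h.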

[5] = qHTS RealTime-Glo MT Cell Viability Assay in HEK293 cells - 24 hour (AID 1224886); further: nearly all actives have a fitted effect of over 50% in size; further: potency means the concentration at half of the fitted maximal effect; on activity change, negative = cytotoxicity: top concentration of the series differs between compounds
In short: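 Assay medium contained NanoLuc luciferase plus cell-permeant prosubstrate, added with HEK293 cells at 600 cells/well. After 5 h at 37 C/5% CO2 compounds were added; plates stayed at 37 C for 40 h with serial luminescence reads.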

[6] = A CellTox Green Cytotoxicity Assay to monitor cytotoxicity in HEK293 cells - 16 hour (AID 1224888); further: nearly all actives have a fitted effect of over 35% in size; further: potency means the concentration at half of the fitted maximal effect
In short: as §2

[7] = qHTS RealTime-Glo MT Cell Viability Assay in HepG2 cells - 0 hour (AID 1224889); further: nearly all actives have a fitted effect of over 50% in size
In short: as §3

[8] = A CellTox Green Cytotoxicity Assay to monitor cytotoxicity in HepG2 cells - 8 hour (AID 1224890); further: nearly all actives have a fitted effect of over 45% in size; further: potency means the concentration at half of the fitted maximal effect
In short: as §1

[9] = qHTS assay to identify small molecule antagonists of the estrogen receptor alpha (ER-alpha) signaling pathway using the BG1 cell line in the presence of 0.1 nM 17-beta-estradiol - cell viability counter screen (AID 1259241); further: nearly all actives have a fitted effect of over 40% in size
In short: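 The cell line endogenously expresses full-length ER-alpha and carries four EREs driving luciferase. Cells are cultured 5 days hormone-free, treated 22 hr with compounds and 0.1 nM estradiol, then viability is read by fluorescence.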

[10] = qHTS assay to identify small molecule antagonists of the androgen receptor (AR) signaling pathway using the MDA cell line in the presence of 0.5 nM R1881 - cell viability counter screen (AID 1259242); further: nearly all actives have a fitted effect of over 45% in size
In short: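 Cells seeded at 3,000/well and allowed 5 hr at 37C, 0% CO2 before compound transfer and R1881 (0.5 nM final) addition; 16 hr later, live-cell protease fluorescence indicated cytotoxicity.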

[11] = qHTS assay to identify small molecule phospholipidosis (PLD) inducers (AID 1259344; active means well fitted curve in the direction sought with a large enough effect; an effect the other way counts as inactive or inconclusive)
In short: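 After 4 h attachment on collagen I, HepG2 cells were dosed with compound alongside LipidTOX Red, kept 24 h at 37 C, fixed, and imaged for lamellar phospholipid pits.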

[12] = qHTS assay to identify small molecule HDAC inhibitors (AID 1259364);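 further: wild-type HCT-116 cells with endogenous class I/II HDAC activity; top concentration of the series differs between compounds; nearly all actives have a fitted effect of over 45% in size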
In short: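 HCT-116 wt cells, 1,500/well, overnight attach. Compounds (DMSO) 2 h, 37 °C. HDAC-Glo I/II, 30 min RT. Luminescence.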

[13] = qHTS assay to identify small molecule HDAC inhibitors - cell viability counter screen (AID 1259365)
In short: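 Viability readout: CellTiter-Glo luminescence. Wild-type HCT-116 cells, 2hr compound treatment following overnight attachment at 37 C.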

[14] = qHTS assay to identify small molecule agonists of the sonic hedgehog signaling (Shh) pathway - cell viability counter screen (AID 1259366); further: nearly all actives have a fitted effect of over 50% in size
In short: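 Viability measured fluorometrically (CellTiter-Fluor, 1hr, 37C) in 3T3 Gli1-Luc reporter cells after 23hr compound exposure within a 24hr incubation at 37C/5% CO2.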

[15] = qHTS assay to identify small molecule antagonists of the sonic hedgehog signaling (Shh) pathway - cell viability counter screen (AID 1259367); further: nearly all actives have a fitted effect of over 55% in size
In short: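 Conditioned medium drove Shh signaling in 3T3 Gli1-Luc cells exposed to compounds at 37C and 5% CO2. Viability was determined from CellTiter-Fluor fluorescence, with reagent incubated 1 hr after 23 hr of treatment.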

[16] = qHTS assay to identify small molecule agonists of the sonic hedgehog signaling (Shh) pathway (AID 1259368; calls by dose curve;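 further: NIH/3T3-derived 3T3Gli1-Luc cells carrying a stable Gli1-driven firefly luciferase reporter; series mostly up to about 92 µM; nearly all actives have a fitted effect of over 15% in size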)
In short: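 Following a 24 hr incubation with DMSO-dissolved compounds at 37 C, 5% CO2, Gli1-Luc NIH/3T3-derived cells received luciferase reagent for 30 min at room temperature prior to luminescence measurement.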

[17] = qHTS RealTime-Glo MT Cell Viability Assay in HEK293 cells - 8 hour (AID 1224887)
In short: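 Kinetic, non-lysing viability readout. Seed HEK293 (600/well) with reagent, incubate 5 h at 37 C/5% CO2, pin 23 nL compound in DMSO, incubate at 37 C, read luminescence at 0, 8, 16, 24, 32, 40 h.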

[18] = target: Estrogen receptor (Homo sapiens) (UniProt P03372); test: qHTS assay to identify small molecule antagonists of the estrogen receptor alpha (ER-alpha) signaling pathway using the BG1 cell line in the presence of 0.1 nM 17-beta-estradiol (AID 1259244); further: nearly all actives have a fitted effect of over 50% in size
Chain of Estrogen receptor (Homo sapiens) (P03372 whole entry, looked up): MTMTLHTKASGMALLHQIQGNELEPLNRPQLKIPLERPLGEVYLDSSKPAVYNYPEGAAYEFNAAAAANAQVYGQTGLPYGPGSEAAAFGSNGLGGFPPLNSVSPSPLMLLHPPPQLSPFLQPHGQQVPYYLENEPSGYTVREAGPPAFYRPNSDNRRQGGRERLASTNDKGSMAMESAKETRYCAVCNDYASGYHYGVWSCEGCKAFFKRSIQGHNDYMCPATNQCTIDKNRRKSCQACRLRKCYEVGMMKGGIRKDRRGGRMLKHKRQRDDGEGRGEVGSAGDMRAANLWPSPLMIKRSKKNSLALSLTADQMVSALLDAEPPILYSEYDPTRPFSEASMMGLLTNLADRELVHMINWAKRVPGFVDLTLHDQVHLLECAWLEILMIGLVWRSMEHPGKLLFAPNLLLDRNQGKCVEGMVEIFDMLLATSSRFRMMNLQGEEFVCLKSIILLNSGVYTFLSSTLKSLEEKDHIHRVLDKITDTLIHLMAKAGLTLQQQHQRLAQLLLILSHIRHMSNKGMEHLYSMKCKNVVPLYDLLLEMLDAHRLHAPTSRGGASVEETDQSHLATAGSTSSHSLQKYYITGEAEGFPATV
In short: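 Luciferase signal from VM7Luc4E2 ERE-reporter cells, co-dosed with test compound and 0.1 nM final 17beta-estradiol for 22 h, read with ONE-Glo.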

[19] = qHTS assay to identify small molecule antagonists of the sonic hedgehog signaling (Shh) pathway (AID 1259369; calls by dose curve; further: nearly all actives have a fitted effect of over 45% in size)
In short: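 Read-out is luminescence from a firefly luciferase gene controlled by the Gli1 response element, in 3T3Gli1-Luc cells pre-incubated 4hr then exposed to compounds and conditioned medium for 24hr.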

[20] = target: Androgen receptor (Homo sapiens) (UniProt P10275); test: qHTS assay to identify small molecule antagonists of the androgen receptor (AR) signaling pathway using the MDA cell line in the presence of 0.5 nM R1881 (AID 1259243); further: nearly all actives have a fitted effect of over 50% in size
Chain of Androgen receptor (Homo sapiens) (P10275 whole entry, looked up): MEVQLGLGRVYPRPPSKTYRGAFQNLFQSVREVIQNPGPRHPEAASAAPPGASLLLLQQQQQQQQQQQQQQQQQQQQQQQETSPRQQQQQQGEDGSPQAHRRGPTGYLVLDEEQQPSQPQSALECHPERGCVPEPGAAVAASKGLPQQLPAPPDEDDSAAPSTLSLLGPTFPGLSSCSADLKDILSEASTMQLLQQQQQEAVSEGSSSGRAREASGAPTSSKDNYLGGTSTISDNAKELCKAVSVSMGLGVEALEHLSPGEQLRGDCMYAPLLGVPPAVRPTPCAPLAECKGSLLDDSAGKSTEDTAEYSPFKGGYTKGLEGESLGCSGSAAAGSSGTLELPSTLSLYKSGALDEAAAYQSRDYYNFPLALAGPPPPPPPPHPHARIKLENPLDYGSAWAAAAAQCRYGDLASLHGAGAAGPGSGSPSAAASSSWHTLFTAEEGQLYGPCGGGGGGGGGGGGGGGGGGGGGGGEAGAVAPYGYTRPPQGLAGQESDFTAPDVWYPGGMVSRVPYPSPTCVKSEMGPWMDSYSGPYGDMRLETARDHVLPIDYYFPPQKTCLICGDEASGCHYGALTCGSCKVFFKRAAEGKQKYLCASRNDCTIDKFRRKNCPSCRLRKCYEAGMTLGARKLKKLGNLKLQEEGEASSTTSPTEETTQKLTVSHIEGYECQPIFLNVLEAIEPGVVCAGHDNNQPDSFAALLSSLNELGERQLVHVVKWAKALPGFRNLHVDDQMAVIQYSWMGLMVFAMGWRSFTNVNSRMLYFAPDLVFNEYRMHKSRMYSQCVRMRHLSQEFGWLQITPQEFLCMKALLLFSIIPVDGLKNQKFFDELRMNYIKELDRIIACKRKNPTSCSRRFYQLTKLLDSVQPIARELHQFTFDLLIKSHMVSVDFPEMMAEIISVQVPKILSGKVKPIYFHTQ
In short: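 Luminescence from an AR/GR-responsive MMTV-luciferase construct in MDA-kb2 breast carcinoma cells, read 30 min after ONE-Glo, following 16 hr co-treatment with compounds and 0.5 nM R1881.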
On the % scale 0 is the no-effect control and ±100 the full control effect.

CC(C)Cc1ccc(CC(=O)O)cc1
active: Potency [1] 19 µM | Potency [2] 19 µM | Potency [3] 9.52 µM | Potency [6] 9.52 µM | Potency [8] 21.3 µM
inactive: Potency [4] | Potency [5] | Potency [7] | Potency [9] | Potency [10] | Potency [11] | Potency [12] | Potency [13] | Potency [14] | Potency [15] | Potency [16]

CC1=CC[C@@H]2C[C@H]1C2(C)C
inactive: cytotoxicity [1] -3.74% [at 15.8 µM] | cytotoxicity increase [2] -9% [at 15.8 µM] | cytotoxicity increase [3] 0.245% [at 15.8 µM] | activity change, negative = cytotoxic [4] 1.14% [at 15.8 µM] | activity change, negative = cytotoxicity [5] 1.87% [at 15.8 µM] | activity change, negative = cytotoxicity [17] -0.368% [at 15.8 µM] | activity change, negative = cytotoxicity [7] -1.11% [at 15.8 µM] | cytotoxicity increase [8] -9.84% [at 15.8 µM] | activity change, negative = cytotoxicity [9] 3.19% [at 19 µM] | viability change, negative = cytotoxic [10] 1.84% [at 19 µM] | activity change, negative = inhibition [18] 11.8% [at 19 µM] | activity change, negative = inhibition [12] 0.0628% [at 19 µM] | activity change, negative = cytotoxicity [13] -0.126% [at 19 µM] | viability change, negative = cytotoxic [14] -0.75% [at 19 µM] | viability change, negative = cytotoxic [15] -2.9% [at 19 µM] | activity change [16] 0.102% [at 18.9 µM, active compounds read high]

CC[C@H]1OC(=O)[C@H](C)[C@@H](O[C@H]2C[C@@](C)(OC)[C@@H](O)[C@H](C)O2)[C@H](C)[C@@H](O[C@@H]2O[C@H](C)C[C@H](N(C)C)[C@H]2O)[C@](C)(O)C[C@@H](C)CN(C)[C@H](C)[C@@H](O)[C@]1(C)O
inactive: Potency [1] | Potency [2] | Potency [3] | Potency [4] | Potency [5] | Potency [6] | Potency [7] | Potency [8] | Potency [9] | Potency [10] | Potency [18] | Potency [12] | Potency [13] | Potency [15]

CC(=O)C(=O)CC(C)C
inactive: Potency [1] | Potency [2] | Potency [3] | Potency [4] | Potency [5] | Potency [17] | Potency [7] | Potency [8] | Potency [9] | Potency [10] | Potency [18] | Potency [12] | Potency [13] | Potency [14] | Potency [15] | Potency [16] | Potency [19]

CCOCCC(=O)OCC
inactive: Potency [1] | Potency [2] | Potency [3] | Potency [4] | Potency [5] | Potency [17] | Potency [7] | Potency [8] | Potency [9] | Potency [10] | Potency [18] | Potency [12] | Potency [13] | Potency [14] | Potency [15] | Potency [16] | Potency [19]

COC1CCC=CO1 (stereo not drawn)
inactive: Potency [1] | Potency [2] | Potency [3] | Potency [4] | Potency [5] | Potency [17] | Potency [7] | Potency [10] | Potency [18] | Potency [12] | Potency [13] | Potency [14] | Potency [15] | Potency [16] | Potency [19]

O=C1c2ccccc2C(=O)c2c(O)ccc(O)c21
inactive: Potency [1] | Potency [4] | Potency [5] | Potency [17] | Potency [7] | Potency [10] | Potency [12] | Potency [13] | Potency [14] | Potency [15] | Potency [16]
active: Potency [2] 24.5 µM | Potency [3] 27.5 µM | Potency [8] 21.9 µM

Cc1ccc(Cl)cc1N
inactive: Potency [1] | Potency [2] | Potency [3] | Potency [4] | Potency [5] | Potency [17] | Potency [7] | Potency [8] | Potency [9] | Potency [12] | Potency [14] | Potency [15] | Potency [16] | Potency [19]

CC(=O)NCCO
inactive: Potency [1] | Potency [2] | Potency [3] | Potency [4] | Potency [5] | Potency [17] | Potency [7] | Potency [8] | Potency [9] | Potency [10] | Potency [12] | Potency [13] | Potency [14] | Potency [15] | Potency [16] | Potency [19]

FC(F)(F)C(F)(F)C(F)(F)C(F)(F)CCI
inactive: Potency [1] | Potency [2] | Potency [3] | Potency [4] | Potency [5] | Potency [17] | Potency [7] | Potency [9] | Potency [10] | Potency [18] | Potency [12] | Potency [13] | Potency [14] | Potency [15] | Potency [16] | Potency [19]

CC(C)N=C=NC(C)C
inactive: Potency [1] | Potency [2] | Potency [3] | Potency [4] | Potency [5] | Potency [17] | Potency [7] | Potency [8] | Potency [9] | Potency [10] | Potency [18] | Potency [12] | Potency [13] | Potency [14] | Potency [15] | Potency [16]

CCCCCCCC(=O)OCCCCCC
inactive: Potency [1] | Potency [2] | Potency [3] | Potency [4] | Potency [6] | Potency [7] | Potency [8] | Potency [9] | Potency [10] | Potency [20] | Potency [12] | Potency [13] | Potency [14] | Potency [15] | Potency [16] | Potency [19]
active: Potency [5] 3.89 µM

Cc1ccc(S(=O)(=O)NC(=O)NC2CCCCC2)cc1
inactive: Potency [1] | Potency [2] | Potency [3] | Potency [4] | Potency [5] | Potency [6] | Potency [7] | Potency [8] | Potency [9] | Potency [10] | Potency [18] | Potency [11] | Potency [12] | Potency [13] | Potency [14] | Potency [15] | Potency [16] | Potency [19]

CCc1ccc(C)cc1
inactive: Potency [1] | Potency [2] | Potency [3] | Potency [4] | Potency [5] | Potency [6] | Potency [7] | Potency [8] | Potency [9] | Potency [10] | Potency [20] | Potency [12] | Potency [13] | Potency [14] | Potency [15] | Potency [16] | Potency [19]

Cc1c[nH]c2ccccc12
inactive: Potency [1] | Potency [2] | Potency [3] | Potency [4] | Potency [5] | Potency [17] | Potency [7] | Potency [8] | Potency [10] | Potency [11] | Potency [12] | Potency [13] | Potency [14] | Potency [15] | Potency [16]

CC[C@H]1OC(=O)[C@H](C)[C@@H](O[C@H]2C[C@@](C)(OC)[C@@H](O)[C@H](C)O2)[C@H](C)[C@@H](O[C@@H]2O[C@H](C)C[C@H](N(C)C)[C@H]2O)[C@](C)(O)C[C@@H](C)C(=O)[C@H](C)[C@@H](O)[C@]1(C)O
inactive: Potency [1] | Potency [2] | Potency [3] | Potency [4] | Potency [5] | Potency [17] | Potency [7] | Potency [8] | Potency [10] | Potency [11] | Potency [12] | Potency [13] | Potency [15] | Potency [16] | Potency [19]
